Reference: the supplement of paper PMC10849652
The full data set covers some 7,900 targets. This sample favours those with a hit. About 0.6% of all pairs of compound and target were hits.

These targets were tested with CC[C@H](C)N1C=C(C2=C(C=C(C=C21)C3=CN=C(C=C3)N4CCNCC4)C(=O)NCC5=C(C=C(NC5=O)C)C)C (assay: log2 fold change, soluble protein after heating vs DMSO (PISA); higher = thermal stabilisation; K562 cells, 10 uM, 30 min; active = over 0.2 and 3.5 SD of the protein, either way, in both replicates (recomputed)).
How it was run: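 K562 cells at 2×10^6 cells/mL were treated with 10 μM compound for 30 min. Aliquots were heated for 3 min across 48°C-58°C, pooled, and extracted in PBS with 0.5% NP-40 at 4°C; soluble protein was the supernatant after 21,000xg for 90 min. Soluble protein was quantified by TMTpro 16plex LC-MS/MS with channel sums equalised, and reported as log2 fold change in thermal stability against DMSO controls, with values from duplicates.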

UniProt Q8N8J7, sequence (Q8N8J7 whole entry, looked up): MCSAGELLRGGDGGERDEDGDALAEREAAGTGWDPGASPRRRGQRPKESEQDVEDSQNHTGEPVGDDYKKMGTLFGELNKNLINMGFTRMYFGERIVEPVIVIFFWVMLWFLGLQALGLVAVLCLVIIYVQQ
UniProt Q9NSI2, sequence (Q9NSI2 whole entry, looked up): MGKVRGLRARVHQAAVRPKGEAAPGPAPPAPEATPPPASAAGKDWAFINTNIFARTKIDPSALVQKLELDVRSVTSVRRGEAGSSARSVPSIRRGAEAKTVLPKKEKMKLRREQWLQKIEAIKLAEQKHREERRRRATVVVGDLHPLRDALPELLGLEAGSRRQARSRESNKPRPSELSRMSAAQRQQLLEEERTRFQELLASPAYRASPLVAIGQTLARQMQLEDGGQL
UniProt P32519, sequence (P32519 whole entry, looked up): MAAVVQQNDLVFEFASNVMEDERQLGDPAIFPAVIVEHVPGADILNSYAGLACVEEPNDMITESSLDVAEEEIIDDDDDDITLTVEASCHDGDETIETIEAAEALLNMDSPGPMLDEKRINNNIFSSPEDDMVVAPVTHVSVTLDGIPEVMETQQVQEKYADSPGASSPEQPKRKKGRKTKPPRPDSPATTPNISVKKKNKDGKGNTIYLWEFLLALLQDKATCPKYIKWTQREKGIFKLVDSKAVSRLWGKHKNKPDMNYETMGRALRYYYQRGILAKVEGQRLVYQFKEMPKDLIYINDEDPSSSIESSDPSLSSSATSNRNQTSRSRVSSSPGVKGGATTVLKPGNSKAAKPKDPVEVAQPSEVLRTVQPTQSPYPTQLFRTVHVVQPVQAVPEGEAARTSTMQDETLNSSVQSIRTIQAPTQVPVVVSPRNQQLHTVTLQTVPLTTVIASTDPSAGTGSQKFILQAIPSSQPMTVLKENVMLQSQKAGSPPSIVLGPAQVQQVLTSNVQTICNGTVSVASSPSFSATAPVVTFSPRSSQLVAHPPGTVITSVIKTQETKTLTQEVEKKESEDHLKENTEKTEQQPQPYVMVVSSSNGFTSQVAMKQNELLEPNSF
UniProt P09622, sequence (P09622 whole entry, looked up): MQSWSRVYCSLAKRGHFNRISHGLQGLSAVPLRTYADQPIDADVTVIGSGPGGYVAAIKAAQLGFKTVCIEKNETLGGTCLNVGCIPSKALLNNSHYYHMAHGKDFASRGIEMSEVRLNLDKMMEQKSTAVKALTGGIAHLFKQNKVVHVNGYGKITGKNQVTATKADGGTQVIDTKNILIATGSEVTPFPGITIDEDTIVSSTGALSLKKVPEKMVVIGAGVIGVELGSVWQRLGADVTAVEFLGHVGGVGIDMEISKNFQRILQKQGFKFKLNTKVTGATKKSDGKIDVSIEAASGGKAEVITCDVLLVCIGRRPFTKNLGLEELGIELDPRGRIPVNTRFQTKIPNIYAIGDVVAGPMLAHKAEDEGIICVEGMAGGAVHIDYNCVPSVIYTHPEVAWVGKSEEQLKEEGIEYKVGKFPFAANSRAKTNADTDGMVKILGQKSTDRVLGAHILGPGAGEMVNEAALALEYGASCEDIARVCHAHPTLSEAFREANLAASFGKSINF
UniProt O43432, sequence (O43432 whole entry, looked up): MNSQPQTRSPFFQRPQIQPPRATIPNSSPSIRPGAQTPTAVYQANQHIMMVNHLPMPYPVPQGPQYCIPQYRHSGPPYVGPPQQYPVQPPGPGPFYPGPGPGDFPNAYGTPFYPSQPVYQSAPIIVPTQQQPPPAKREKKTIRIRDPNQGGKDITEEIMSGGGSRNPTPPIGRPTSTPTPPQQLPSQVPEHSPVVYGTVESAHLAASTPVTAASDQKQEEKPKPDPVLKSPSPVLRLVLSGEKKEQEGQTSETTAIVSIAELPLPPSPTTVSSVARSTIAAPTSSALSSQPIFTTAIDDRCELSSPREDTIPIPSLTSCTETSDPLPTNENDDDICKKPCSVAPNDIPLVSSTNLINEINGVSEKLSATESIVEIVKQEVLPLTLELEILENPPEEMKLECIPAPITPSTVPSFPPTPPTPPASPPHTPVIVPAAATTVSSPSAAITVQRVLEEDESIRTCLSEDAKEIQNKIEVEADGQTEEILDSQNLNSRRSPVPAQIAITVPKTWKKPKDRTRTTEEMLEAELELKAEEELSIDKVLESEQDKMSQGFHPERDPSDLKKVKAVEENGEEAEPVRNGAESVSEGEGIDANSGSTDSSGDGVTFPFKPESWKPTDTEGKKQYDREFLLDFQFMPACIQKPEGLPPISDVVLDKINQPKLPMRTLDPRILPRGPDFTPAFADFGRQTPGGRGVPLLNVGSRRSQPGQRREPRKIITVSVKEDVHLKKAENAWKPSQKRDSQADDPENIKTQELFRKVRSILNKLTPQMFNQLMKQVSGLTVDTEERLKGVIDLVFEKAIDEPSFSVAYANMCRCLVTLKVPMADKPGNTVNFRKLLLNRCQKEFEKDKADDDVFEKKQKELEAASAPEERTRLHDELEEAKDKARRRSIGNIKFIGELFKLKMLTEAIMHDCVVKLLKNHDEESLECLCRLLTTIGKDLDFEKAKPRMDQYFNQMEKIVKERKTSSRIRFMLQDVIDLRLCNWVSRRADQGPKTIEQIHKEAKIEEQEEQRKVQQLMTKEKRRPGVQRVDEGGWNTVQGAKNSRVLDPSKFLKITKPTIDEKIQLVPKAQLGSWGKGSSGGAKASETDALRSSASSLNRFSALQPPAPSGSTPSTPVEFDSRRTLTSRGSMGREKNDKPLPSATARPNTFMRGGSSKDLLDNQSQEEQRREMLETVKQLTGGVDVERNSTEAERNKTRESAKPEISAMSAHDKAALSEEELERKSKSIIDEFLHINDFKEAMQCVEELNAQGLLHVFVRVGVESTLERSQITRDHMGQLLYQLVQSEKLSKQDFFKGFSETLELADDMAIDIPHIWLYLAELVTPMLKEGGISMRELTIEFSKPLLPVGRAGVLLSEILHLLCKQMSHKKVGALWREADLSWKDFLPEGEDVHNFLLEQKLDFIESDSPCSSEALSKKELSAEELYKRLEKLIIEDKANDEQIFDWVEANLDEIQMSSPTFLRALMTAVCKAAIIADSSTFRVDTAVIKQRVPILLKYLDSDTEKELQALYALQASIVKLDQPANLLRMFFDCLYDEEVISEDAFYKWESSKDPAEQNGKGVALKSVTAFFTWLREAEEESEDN
UniProt Q9UER7, sequence (Q9UER7 whole entry, looked up): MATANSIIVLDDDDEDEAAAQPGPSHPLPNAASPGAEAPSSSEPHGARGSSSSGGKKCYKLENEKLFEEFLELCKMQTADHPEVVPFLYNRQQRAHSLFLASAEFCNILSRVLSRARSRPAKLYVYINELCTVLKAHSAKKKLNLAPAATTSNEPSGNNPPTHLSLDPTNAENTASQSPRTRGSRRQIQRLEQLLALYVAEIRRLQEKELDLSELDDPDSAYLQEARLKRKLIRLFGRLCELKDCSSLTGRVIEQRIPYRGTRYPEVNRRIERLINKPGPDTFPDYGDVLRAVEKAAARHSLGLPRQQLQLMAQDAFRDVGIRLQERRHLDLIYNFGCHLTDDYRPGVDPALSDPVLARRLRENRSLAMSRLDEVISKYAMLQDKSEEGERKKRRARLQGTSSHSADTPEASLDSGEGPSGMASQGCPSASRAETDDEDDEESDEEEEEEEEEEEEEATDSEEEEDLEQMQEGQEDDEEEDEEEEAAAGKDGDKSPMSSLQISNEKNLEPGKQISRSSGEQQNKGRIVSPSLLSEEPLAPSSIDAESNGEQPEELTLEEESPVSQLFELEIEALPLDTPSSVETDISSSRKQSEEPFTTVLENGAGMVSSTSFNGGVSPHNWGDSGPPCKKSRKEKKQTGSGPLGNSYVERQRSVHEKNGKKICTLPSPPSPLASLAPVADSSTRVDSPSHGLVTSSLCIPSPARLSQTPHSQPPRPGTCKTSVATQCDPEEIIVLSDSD
UniProt Q9H777, sequence (Q9H777 whole entry, looked up): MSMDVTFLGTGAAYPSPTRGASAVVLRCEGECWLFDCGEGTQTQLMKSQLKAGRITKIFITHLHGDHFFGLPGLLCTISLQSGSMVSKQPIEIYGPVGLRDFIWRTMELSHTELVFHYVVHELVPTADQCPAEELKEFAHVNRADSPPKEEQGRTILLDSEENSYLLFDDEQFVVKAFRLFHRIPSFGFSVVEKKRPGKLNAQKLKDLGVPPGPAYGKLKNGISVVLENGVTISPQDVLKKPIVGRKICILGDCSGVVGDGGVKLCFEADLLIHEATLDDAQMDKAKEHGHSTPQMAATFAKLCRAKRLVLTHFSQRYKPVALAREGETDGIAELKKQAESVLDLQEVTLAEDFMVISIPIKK
UniProt P68104, sequence (P68104 whole entry, looked up): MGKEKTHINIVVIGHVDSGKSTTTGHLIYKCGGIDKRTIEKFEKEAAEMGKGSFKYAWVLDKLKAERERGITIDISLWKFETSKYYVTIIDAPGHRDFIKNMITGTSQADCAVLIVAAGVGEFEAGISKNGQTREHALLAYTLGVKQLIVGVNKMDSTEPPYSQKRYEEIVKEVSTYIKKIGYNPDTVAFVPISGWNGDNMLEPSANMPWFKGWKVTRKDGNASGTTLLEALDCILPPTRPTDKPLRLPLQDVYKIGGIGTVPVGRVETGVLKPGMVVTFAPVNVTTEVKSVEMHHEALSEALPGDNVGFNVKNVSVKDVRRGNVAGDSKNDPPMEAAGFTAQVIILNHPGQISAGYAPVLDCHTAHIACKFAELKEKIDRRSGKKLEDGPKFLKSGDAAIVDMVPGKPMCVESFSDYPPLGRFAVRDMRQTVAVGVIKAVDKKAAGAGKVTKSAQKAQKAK
UniProt Q8N5C7, sequence (Q8N5C7 whole entry, looked up): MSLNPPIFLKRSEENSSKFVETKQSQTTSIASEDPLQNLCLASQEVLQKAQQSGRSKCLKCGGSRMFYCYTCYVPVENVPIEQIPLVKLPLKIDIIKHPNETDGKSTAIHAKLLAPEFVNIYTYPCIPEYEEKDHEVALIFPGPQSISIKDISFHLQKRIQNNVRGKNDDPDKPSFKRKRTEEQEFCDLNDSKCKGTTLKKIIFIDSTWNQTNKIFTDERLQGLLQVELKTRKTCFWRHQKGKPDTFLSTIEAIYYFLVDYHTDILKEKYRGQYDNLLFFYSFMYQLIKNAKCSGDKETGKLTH

log2 fold change, inactive:
FAM207A (UniProt Q9NSI2) 0.044
FAM160B1 (UniProt Q5W0V3) 0.07
EDC3 (UniProt Q96F86) 0.057
DSN1 (UniProt Q9H410) -0.034
DNAJB1 (UniProt P25685) 0.064
CYB561A3 isoform 2 (UniProt Q8NBI2) -0.089
DNAJB12 (UniProt Q9NXW2) -0.033
DDB1 (UniProt Q16531) -0.032
FAM3A (UniProt P98173) -0.02
ENTPD7 (UniProt Q9NQZ7) 0.08
EEF1A1 (UniProt P68104) 0.131
FAM118B (UniProt Q9BPY3) 0.035
CTSZ (UniProt Q9UBR2) -0.058
DOCK8 (UniProt Q8NF50) 0.004
DNAJC24 (UniProt Q6P3W2) 0.029
DHRS3 (UniProt O75911) 0.02
EIF2AK3 (UniProt Q9NZJ5) 0.357
ELAC1 (UniProt Q9H777) 0.046
EIF4G3 isoform 3 (UniProt O43432) 0.007
FAM118A (UniProt Q9NWS6) 0.136
DTWD1 (UniProt Q8N5C7) -0.07
DOLPP1 (UniProt Q86YN1) -0.052
DNAH11 (UniProt Q96DT5) -0.029
DYNC1LI2 (UniProt O43237) -0.181
DAXX (UniProt Q9UER7) 0.204
DENND10 (UniProt Q8TCE6) 0.121
DLD (UniProt P09622) -0.028
ELF1 (UniProt P32519) 0.185
DYRK1A isoform 2 (UniProt Q13627) 0.104
EIF4E2 (UniProt O60573) 0.124
FAM241A (UniProt Q8N8J7) -0.002
CTSH (UniProt P09668) 0.008
CYP24A1 (UniProt Q07973) -0.209
CTNNB1 (UniProt P35222) -0.116
